Test results from PubChem BioAssay (NCATS).
Results filed as inconclusive are left out. Entries that show only a call come without a potency. Unmarked numbers belong to inactive results. Activity calls are given as the source filed them. Calls come from the whole dose curve; as a rule, active = well fitted inhibition curve with a large enough effect; inconclusive = small, poorly fitted or top-dose-only effect; inactive = flat fitted curve, though single readings scatter.
Potency is the fitted concentration of half-maximal effect.

Each molecule was assayed on CP315 (assay: qHTS profiling for inhibitors of Plasmodium falciparum proliferation (AID 504749; note: nearly all actives have a fitted effect of over 60% in size)). Details: P. falciparum in erythrocytes, SYBR Green DNA, 72 h; series mostly up to 28.7 µM.
Outline: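 Quantitative HTS: compounds pinned into medium, infected erythrocytes added (0.3% parasitemia, 2.5% hematocrit), 72 h culture at 37 C under 5% CO2. Saponin/Triton lysis with SYBR Green I, overnight RT, then fluorescence read.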
In the case of `Cc1ncsc1CCCl`, the Potency is reported as “inactive”.
In the case of `c1ccc2c(c1)sc1ccccc12`, the Potency is reported as “inactive”.
`CCOC(=O)CC(SP(=S)(OC)OC)C(=O)OCC` (stereo not given) was tested, and the Potency was “inactive”.
With `CCCC(C)(COC(N)=O)COC(N)=O` the Potency was “inactive”.
`O=C1Nc2ccc(Cl)cc2C(c2ccccc2)=NC1O` (stereo not given) was tested, and the Potency was “inactive”.
In the case of `CCCCC/C=C\C/C=C\C/C=C\C/C=C\CCCC(=O)NCC(=O)O`, the activity, negative = inhibition is reported as -5.37% [at 2.67 µM].
In the case of `CNC(C)(C)Cc1ccccc1`, the Potency is reported as “inactive”.
`CCCCCCC(=O)CCCCCC/C=C/C[C@@H](O)[C@H](O)[C@@](N)(CO)C(=O)O` was tested, and the Potency was “inactive”.
For `CN1C[C@H](C(=O)N[C@]2(C)O[C@@]3(O)[C@@H]4CCCN4C(=O)[C@H](Cc4ccccc4)N3C2=O)C=C2c3cccc4[nH]cc(c34)C[C@H]21`, the Potency was 12 µM (active).
`CCC1(c2ccccc2)C(=O)N(COC)C(=O)N(COC)C1=O` was tested, and the Potency was “inactive”.
In the case of `NC(=O)CS(=O)C(c1ccccc1)c1ccccc1` (stereo not given), the Potency is reported as “inactive”.
`O=c1[nH]oc2c1CCNC2` was tested, and the Potency was “inactive”.
For `COc1c2c(cc3c1OCO3)CCN(C)C2`, the Potency was “inactive”.
`CCCCCCCCCC(=O)O[C@H]1CC[C@H]2[C@@H]3CCC4=CC(=O)CC[C@@H]4[C@H]3CC[C@]12C` was tested, and the Potency was “inactive”.
In the case of `COP(=S)(OC)Oc1ccc(SC)c(C)c1`, the Potency is reported as “inactive”.
With `CCC(C)(C)c1ccc(O)cc1` the Potency was “inactive”.
In the case of `O=C(Nc1ccc(Br)cc1)c1cc(Br)cc(Br)c1O`, the Potency is reported as “inactive”.
`Clc1ccc2c(c1)C(c1ccccc1)=NCc1nncn1-2` was tested, and the Potency was “inactive”.
For `C[C@]12CC[C@@H]3c4ccc(OC(=O)N(CCCl)CCCl)cc4CC[C@H]3[C@@H]1CC[C@@H]2O`, the Potency was “inactive”.
In the case of `CN1C(=O)CCS(=O)(=O)C1c1ccc(Cl)cc1` (stereo not given), the Potency is reported as “inactive”.
